Bioassay records deposited in PubChem BioAssay by several laboratories.
Pf gametocyte = late stage P. falciparum gametocyte viability inhibitors, primary screen, ATP luminescence, HTS. P. falciparum stage V gametocytes, 24 h. inhibition, % at 10.9 µM. 150,000 tested, 0.065% active. AID 743093, 2013;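 active = inhibition above the mean plus 3 SD of compounds within the control limits, set per campaign, cut at about 38% in these data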
Mcl1-Bid inh = Mcl-1/Bid binding inhibitors, primary screen, biochemical, TR-FRET, 1536-well. inhibition, % at 21.7 µM. TR-FRET Mcl-1/Bid-Dy647 peptide binding. Induced myeloid leukemia cell differentiation protein Mcl-1 (Homo sapiens), Q07820. AID 1021, 2008. 220,000 tested, 0.97% active;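 active = compounds that cut the binding signal by more than half at the single screening dose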;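 note: His-tagged Mcl-1 with europium anti-His antibody binding Bid BH3 peptide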
Bim-Mcl-1 = inhibitors of Bim peptide binding to Mcl-1, primary screen, biochemical, bead-based flow cytometry, multiplex; AID 1009, 2008; 190,000 tested, 0.1% active; Bim peptide-Mcl-1 binding; Induced myeloid leukemia cell differentiation protein Mcl-1 (Homo sapiens), Q07820; inhibition, % at 10 µM; in the data active = inhibition above about 40%
14-3-3 Bad inh = inhibitors of 14-3-3 zeta/Bad binding, primary screen, biochemical, TR-FRET, bovine 14-3-3 zeta. 14-3-3 protein zeta/delta (Bos taurus), P63103. TR-FRET 14-3-3zeta/Dy647-pBad peptide displacement, 1 h. inhibition, % at 21.7 µM. 220,000 tested, 0.71% active. AID 781, 2007;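 active = inhibition above about 70%, limit read from the data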
Target sequence (P63103 whole entry, looked up): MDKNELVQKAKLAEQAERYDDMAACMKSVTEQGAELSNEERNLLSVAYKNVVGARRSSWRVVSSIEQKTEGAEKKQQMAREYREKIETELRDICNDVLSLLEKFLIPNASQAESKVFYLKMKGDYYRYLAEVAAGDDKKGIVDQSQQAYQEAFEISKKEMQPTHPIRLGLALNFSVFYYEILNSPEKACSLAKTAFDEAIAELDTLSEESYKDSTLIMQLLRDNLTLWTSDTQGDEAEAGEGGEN
Hck-Nef inh = inhibitors of Nef-activated human Hck kinase, primary screen, biochemical, Z-Lyte FRET, 384-well, Hck-YEEI. Tyrosine-protein kinase HCK (Homo sapiens), P08631. 220,000 tested, 0.68% active. AID 463187, 2010. Recombinant Hck-YEEI plus Nef, Z-Lyte FRET kinase assay. inhibition, % at 20 µM;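 active = Hck-Nef kinase inhibition above about 50%, limit read from the data; inactive = inhibition below that limit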
Target sequence (P08631 whole entry, looked up): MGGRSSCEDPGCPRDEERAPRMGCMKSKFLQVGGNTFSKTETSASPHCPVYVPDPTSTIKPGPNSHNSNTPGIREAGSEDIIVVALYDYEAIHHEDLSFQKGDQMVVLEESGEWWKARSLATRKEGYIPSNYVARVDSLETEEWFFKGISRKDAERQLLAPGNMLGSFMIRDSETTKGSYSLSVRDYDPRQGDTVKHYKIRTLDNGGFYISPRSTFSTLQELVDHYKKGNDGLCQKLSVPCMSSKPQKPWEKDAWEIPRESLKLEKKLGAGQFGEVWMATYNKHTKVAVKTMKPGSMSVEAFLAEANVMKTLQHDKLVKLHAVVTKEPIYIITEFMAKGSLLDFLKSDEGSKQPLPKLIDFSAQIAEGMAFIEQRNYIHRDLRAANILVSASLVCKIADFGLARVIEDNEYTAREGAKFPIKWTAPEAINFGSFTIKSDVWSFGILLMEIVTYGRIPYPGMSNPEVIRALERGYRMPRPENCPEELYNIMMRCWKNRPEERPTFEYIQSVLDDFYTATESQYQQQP
Mcl1 Noxa PPI = Mcl-1/Noxa binding inhibitors, primary screen, biochemical, TR-FRET, 1536-well. TR-FRET Mcl-1/Noxa peptide binding, 2 h. inhibition, % at 21.7 µM. 220,000 tested, 1.5% active. Induced myeloid leukemia cell differentiation protein Mcl-1 (Homo sapiens), Q07820;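 active = compounds that cut the protein-peptide binding signal by more than 50% relative to plate controls in a single-dose test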;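 note: His-tagged Mcl-1 with rhodamine Noxa BH3 peptide and terbium anti-His antibody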
Each line names hits and unclear results; the compound was inactive in the other large screens; [ ] = remark or other dose. A selection: hits, their analogues and other compounds. The true share with any hit is near 2.9%.

O=C(c1ccccc1SCc1ccccc1)N1CCCCCC1	none
COc1ccc(NC(=O)c2cc3c(=O)n(C)c4ccccc4c3s2)cc1OC	Mcl1-Bid inh 55.3
CC(=O)NC1CC2CCCC(C1)N2C(=O)Nc1cccc(Cl)c1 (centres undefined)	none (no result: Mcl1-Bid inh, Bim-Mcl-1, 14-3-3 Bad inh, Hck-Nef inh, Mcl1 Noxa PPI)
O=S(=O)(Cc1cc(Cl)nc(-c2ccccc2)n1)c1ccccc1	none (no result: Pf gametocyte)
CC(C)OCCCn1c(=NC(=O)c2ccncc2)c(C#N)cc2c(=O)n3ccccc3nc21	Hck-Nef inh 108.5
COc1ccc(Br)cc1C(=O)N/N=C/c1ccc([N+](=O)[O-])cc1	none (no result: Pf gametocyte)
CCN1CCN(CC(=O)Nc2nc3ccc(OC)cc3s2)CC1	14-3-3 Bad inh 78.6[fluorescence artefact?] (no result: Pf gametocyte)
CCCCCC(=O)NC(=S)Nc1ccc2oc(=O)ccc2c1	Mcl1 Noxa PPI 56.3
Cc1c(O)c2ccccc2n(-c2ccccc2)c1=O	none (no result: Mcl1-Bid inh, Bim-Mcl-1, 14-3-3 Bad inh, Hck-Nef inh, Mcl1 Noxa PPI)
CCCCC(=O)Nc1cccc(NC(=O)c2ccc3c(c2)OCO3)c1	Mcl1-Bid inh 62.5
CC1(C)CC(=O)C(C=Nc2ccc(O)cc2)=C(O)C1	none (no result: Pf gametocyte)
COC1=C(OC)C(=O)C(CCCCCCCCCCO)=C(C)C1=O	Mcl1 Noxa PPI 54.7 (no result: Pf gametocyte, Hck-Nef inh)
CCOC(=O)C1CCN(CCC(=O)Nc2ccccc2)CC1	none (no result: Pf gametocyte)
Cc1ccc(N=Nc2ccc(N)cc2C)c(S(N)(=O)=O)c1	Mcl1 Noxa PPI 52 (no result: Pf gametocyte, Bim-Mcl-1)
CS(=O)(=O)N1CCC(C(=O)N2CCN(c3ccc(F)cc3)CC2)CC1	none
O=C(Nc1ccc2oc(-c3cccnc3)nc2c1)c1ccc([N+](=O)[O-])o1	Mcl1-Bid inh 61.0, Mcl1 Noxa PPI 67.2
CCC1CC2(C)NC(=O)c3c(sc4c3CC(C)(C)OC4)N2C1=O (centres undefined)	none
COc1cccc(/C=N/Nc2nn3cnnc3c3ccccc23)c1O	Mcl1 Noxa PPI 52.8 (no result: Pf gametocyte)
Nc1scc2c(C(=O)N/N=C/c3ccc(Cl)cc3)nn(-c3ccccc3)c(=O)c12	Mcl1 Noxa PPI 93.6
CCC(C)NS(=O)(=O)c1ccc(OC)c(Cl)c1Cl (centres undefined)	none (no result: Pf gametocyte)
CCN1CCCc2cc(CN(CCN3CCOCC3)C(=S)Nc3ccccc3OC)ccc21	Mcl1 Noxa PPI 59.7
Cc1cc(N)c2ccccc2n1	none
O=C(NC1CCCCC1)N1CCc2ccccc2C1	none
Cc1cccc(-c2nc(C#N)c(N3CCCCCC3)o2)c1	none (no result: Pf gametocyte)
O=C(CSc1nc(NS(=O)(=O)c2ccccc2)cc(=O)[nH]1)Nc1ccc(Cl)cc1	none (no result: Pf gametocyte)
O=C(O)CN1C(=O)/C(=C/c2ccsc2)SC1=S	none
O=C(Nc1ccc2oc(-c3cccnc3)nc2c1)c1ccc(Br)o1	Mcl1-Bid inh 52.2 (no result: Pf gametocyte)
O=C(/C=C/c1cn(-c2ccccc2)nc1-c1cccnc1)NCCN1CCOCC1	14-3-3 Bad inh 85
O=C1[C@H]2[C@@H](C(=O)N1c1cccc3ccccc13)C1(C(=O)c3ccccc3C1=O)N1CCC[C@@H]21	Mcl1 Noxa PPI 64.0
Cc1cccc(NC(=O)Cn2cnc3ccccc3c2=O)c1C	14-3-3 Bad inh 92 (no result: Pf gametocyte)
CC(C)C(CCN1C(=O)CCC1=O)C1CCOC(C)(C)C1 (centres undefined)	none (no result: Pf gametocyte)
O=C(NCc1ccc(OC(F)(F)F)cc1)c1cccc2c1C(=O)c1ccc(N3CCCC3)cc1S2(=O)=O	Pf gametocyte 39 (no result: Mcl1-Bid inh, Bim-Mcl-1, 14-3-3 Bad inh, Hck-Nef inh, Mcl1 Noxa PPI)
O=C(O)CCn1cnc2ccccc2c1=O	none (no result: Pf gametocyte)
COc1ccc2cc(C(=O)NCc3ccco3)c(=Nc3ccc(C(=O)O)cc3)oc2c1	none (no result: Pf gametocyte)
CC(=O)C1=C(C)NC(SCC(N)=O)=C(C#N)C1c1cccnc1 (centres undefined)	Mcl1-Bid inh 97.5 (no result: Pf gametocyte)
Cc1cc(C#N)c2ccccc2n1	none (no result: Pf gametocyte)
COc1ccc(Cc2nnc(NC(=O)Cc3cccs3)s2)cc1OC	Mcl1-Bid inh 75.8, Mcl1 Noxa PPI 96.4
CCc1nc(CN2CCN(c3ccc(C(F)(F)F)cn3)CC2)c(C)[nH]1	none (no result: Bim-Mcl-1)
O=C1C(c2c(O)[nH]c3ccccc23)=Nc2ccccc21	none (no result: Pf gametocyte, Hck-Nef inh)
C/C(Cn1nnc([N+](=O)[O-])n1)=N\NC(=O)c1ccc(O)cc1O	none
Cc1ccccc1-c1nc(CN(Cc2c(C)nn(C)c2C)C2CC2)c(C)o1	none
Nc1nc(NC(=O)C(Cl)(Cl)Cl)nn1-c1ccccc1	none
Cc1ccc(Nc2nc(N)c([N+](=O)[O-])c(N3CCCC(C)C3)n2)cc1C (centres undefined)	none (no result: Pf gametocyte)
S=c1[nH]nc(-c2ccc3ccccc3n2)o1	14-3-3 Bad inh 82.3[fluorescence artefact?] (no result: Pf gametocyte)
O=C(CCN1CCN(CCO)CC1)Nc1ccc(OCc2ccccc2)cc1	Mcl1-Bid inh 54.8
CCOC(=O)C1=CN(Cc2ccc(OC)cc2)C=C(C(=O)OCC)C1c1cccs1	Hck-Nef inh 57.9
CC(C)CCn1c(S(=O)(=O)O)nc2ccccc21	14-3-3 Bad inh 75.4 (no result: Pf gametocyte)
CCOc1cccc(CNc2ccc(O)cc2)c1OCc1ccc(Cl)cc1Cl	none
CN(C)c1ccc(-n2cccc2)cc1	Mcl1 Noxa PPI 62 (no result: Bim-Mcl-1)
CN1CCN(Cc2c(O)ccc3occ(C(=O)c4ccccc4)c23)CC1	none (no result: Pf gametocyte)
Cc1ccccc1OCC(=O)N/N=C/c1ccccn1	Bim-Mcl-1 64
Cc1cc2ncn(/N=C/c3ccc([N+](=O)[O-])s3)c2cc1C	Mcl1 Noxa PPI 87 (no result: Pf gametocyte)
Cc1cnc(C(=O)OCC(=O)Nc2oc(-c3ccccc3)c(-c3ccccc3)c2C#N)cn1	Mcl1 Noxa PPI 54.3
COc1cc(CN2CCC(C(=O)N3CCN(c4ccccc4F)CC3)CC2)cc(OC)c1O	Mcl1-Bid inh 51.5
O=C(COc1cccnc1[N+](=O)[O-])c1ccc(Cl)s1	Mcl1-Bid inh 80, Mcl1 Noxa PPI 82 (no result: Bim-Mcl-1)
COc1cccc(C(=O)NCC(=O)N/N=C/c2cccc(OC(=O)c3ccc([N+](=O)[O-])cc3)c2)c1	none (no result: Pf gametocyte)
COc1ccc(Cl)cc1C(=O)Nc1ccccc1N1CCN(C)CC1	Mcl1 Noxa PPI 56 (no result: Pf gametocyte)
Cc1ccc2c(c1)c1cccc3c1n2CCN3CCC(N)=O	Mcl1 Noxa PPI 67 (no result: Pf gametocyte)
COc1cccc2c(N/N=C/c3ccc(O)c(O)c3)cc(C)nc12	none (no result: Mcl1-Bid inh, Bim-Mcl-1, 14-3-3 Bad inh, Hck-Nef inh, Mcl1 Noxa PPI)
Brc1cccc(CNCc2ccncc2)c1	none (no result: Mcl1-Bid inh, Bim-Mcl-1, 14-3-3 Bad inh, Hck-Nef inh, Mcl1 Noxa PPI)
COc1ccccc1-c1nc2n(n1)C(c1ccc(Cl)cc1)C(C(N)=O)=C(C)N2 (centres undefined)	none
COc1ccc(C(=O)C2CCCN(Cc3cn[nH]c3-c3ccc(F)cc3)C2)cc1OC (centres undefined)	Mcl1-Bid inh 95.8
